Reference: the emibetuzumab library of Makowski et al. (2022)
The other results are listed elsewhere or left out. No count for the full screen is at hand.

B1: VH:VL chains; a variant is named by its letters at X, in order (parent)
chain 1: QVQLVQSGAEVKKPGASVKVSCKASGYTFTDYXMHWVRQAPGQGLEWMGXVNPNXXXTTYNQKFEGRVTMTTDTSTSTAYMELRSLRSDDTAVYYCARXNXLDXWGQGTTVTVSS
chain 2: DIQMTQSPSSLSASVGDRVTITCSVSSSVSSIYLHWYQQKPGKAPKLLIYSTSNLASGVPSRFSGSGSGTDFTLTISSLQPEDFATYYCQVYSGYPLTFGGGTKVEIK

Variants of: B1
Assay: yeast display scFab, FACS + sequencing
Details: with MET
How it was run: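 Heavy-chain CDR mutant scFab yeast surface library, enriched by two magnetic rounds on HGFR-Fc-coated Protein A beads and then by FACS. Cells were labelled with 1 nM HGFR-Fc in PBSB with 1% milk and anti-Myc for 3 h at room temperature, and the top 50% antigen-positive cells were gated. Round-3 sorted and input populations were deep sequenced in two replicates. Antigen binding call: positive if a sequence occurred in both antigen-positive samples, negative if it occurred only in input.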

Row | Variant | antigen binding call
1 | DTTGSDVY | no binding
2 | ATGRAAGD | no binding
3 | FRTGGSAD | binds
4 | FRTEGSAD | binds
5 | FETGGYVY | no binding
6 | SEARSSSV | no binding
7 | YATEGVWV | no binding
8 | DARGGSSV | no binding
9 | AEREADWV | no binding
10 | VETGNDVA | no binding
11 | YRGKDSGA | binds
12 | YRGKDAGA | binds
13 | YRGGDYGA | no binding
14 | YRGKDSGS | binds
15 | VRKKGVSS | no binding
16 | VAGTGSSD | no binding
17 | VRGKGSSD | binds
18 | VRRGDSSD | binds
19 | VTGTGSSD | no binding
20 | VEGGGSSS | no binding
21 | VRAGDDSD | no binding
22 | VRGKGSSS | binds
23 | VTGGDSSD | no binding
24 | VRTADDGA | no binding

Row | Variant | antigen binding call
25 | VAATADVA | no binding
26 | YKGRGYLV | binds
27 | YKGRGYAV | binds
28 | YGGRGYAV | no binding
29 | YKGEGDLV | no binding
30 | YKETGYAV | binds
31 | YKKTGYWV | no binding
32 | YKGEGYGV | no binding
33 | YKGRGSLV | binds
34 | YKEGAYAD | no binding
35 | DAARGDSA | no binding
36 | AKGGGDVV | no binding
37 | YAEEGVGY | no binding
38 | YRARGFGA | no binding
39 | YRARGAGA | binds
40 | YRARGVGA | binds
41 | YRARGAVA | binds
42 | SEARSSSY | no binding
43 | VEEEGAGV | no binding
44 | DTTKSDGV | no binding
45 | YRARSAVA | binds
46 | YRERSSVA | binds
47 | SEARSAVA | no binding
48 | YRARSAWA | binds

Row | Variant | antigen binding call
49 | YRARSSVA | binds
50 | DRARTFVA | no binding
51 | SEARSAWA | no binding
52 | AEERASAF | no binding
53 | VAGTGAVV | no binding
54 | VAEKGDLS | no binding
55 | VTTKSDLA | no binding
56 | SAGKDDLA | no binding
57 | DEGGTDVY | no binding
58 | YRARGSLF | binds
59 | YTARGVSF | no binding
60 | YRARGSVF | binds
61 | FGAATDGV | no binding
62 | DTREGDGA | no binding
63 | FAGRDAVV | no binding
64 | DGGKNAGD | no binding
65 | YKRGGSSY | binds
66 | FKARDSSA | no binding
67 | VERGGDSY | no binding
68 | FKRRDSVY | no binding
69 | FKRGSSSY | binds
70 | DARGGSSY | no binding
71 | YKRGSSSY | binds
72 | YKKESDSY | no binding

Row | Variant | antigen binding call
73 | YERRDVLY | no binding
74 | YRTEDVGA | no binding
75 | YARRDVGA | no binding
76 | YRRGGDGA | binds
77 | YREGGDGA | no binding
78 | YEKGGDGA | no binding
79 | YRRGSVGA | binds
80 | YRKKSVGA | no binding
81 | YRRGGVGA | binds
82 | AGGENDGD | no binding
83 | SGTKGYWD | no binding
84 | DTKAAAGD | no binding
85 | VEGGGDGV | no binding
86 | DAGGASSV | no binding
87 | YTGTSSSV | no binding
88 | YRGRSSSV | binds
89 | ARGRSDAV | no binding
90 | YRGRSASV | binds
91 | FARETFGV | no binding
92 | VETEGDWY | no binding
93 | YARRGSGV | no binding
94 | YRRRGDGV | binds
95 | YREEGDGV | no binding
96 | YRRRGASV | binds

Row | Variant | antigen binding call
97 | YRRRGVGV | binds
98 | YGRRGFSV | no binding
99 | YRRRGSGV | binds
100 | VETRSDVA | no binding
101 | VTGTSDLY | no binding
102 | VTAGDDVY | no binding
103 | DAGRGDGF | no binding
104 | YATGGYAV | no binding
105 | YKRRDFGV | no binding
106 | DAGGAAGV | no binding
107 | YRRRGFGV | binds
108 | YRRRGAGV | binds
109 | DARRGAGV | binds
110 | DAAGAAGV | no binding
111 | VATGGYAV | no binding
112 | DATGGYAV | binds
113 | VTGTGAVV | no binding
114 | VEGTNDVV | no binding
115 | FKRKAAAA | no binding
116 | YKRGSAAA | binds
117 | YARADAAA | no binding
118 | VKRGSAAA | binds
119 | AKRGSAAV | no binding
120 | YKRGGAAA | binds

Row | Variant | antigen binding call
121 | YTRAGAAA | no binding
122 | VKGRAAVA | no binding
123 | DKEGGAAA | no binding
124 | VTTKSAAV | no binding
125 | VKRGSAAV | binds
126 | DAGTGDGV | no binding
127 | DEGRGDGV | no binding
128 | VTGESAAV | no binding
129 | DEARSDGA | no binding
130 | YRRRGASD | binds
131 | FRRRGSSD | binds
132 | YRRRGSSD | binds
133 | FRREGSSD | no binding
134 | FRTRGSSD | binds
135 | YRRRGYSD | no binding
136 | YAGTGDLV | no binding
137 | YRTRSSGA | binds
138 | YRTRSAGA | binds
139 | VRTRSFGA | no binding
140 | DETRSAGA | no binding
141 | SGRGNDAV | no binding
142 | YARAGYAV | no binding
143 | YRRGGAAV | binds
144 | YRRGAAAV | binds

Row | Variant | antigen binding call
145 | YTRGADGV | no binding
146 | YRTRGYAV | no binding
147 | YRKGGAAV | binds
148 | DARGGAAV | no binding
149 | YRRGGYAV | binds
150 | ARRGAYGV | no binding
151 | AEGTSAVF | no binding
152 | DAGGGDGA | no binding
153 | AARADFGV | no binding
154 | ATTKSDGA | no binding
155 | YRTRSSWD | binds
156 | YRTRGSWD | binds
157 | DATRSSWD | no binding
158 | VRTRGSWD | binds
159 | VATRGFWD | no binding
160 | DRGKNDGD | no binding
161 | DKEGGDGA | no binding
162 | DREEGAGA | no binding
163 | YRRRSAVA | binds
164 | DREGDAVA | no binding
165 | YRRRSAGA | binds
166 | VTGGDDGA | no binding
167 | VEGADAVA chain 1 G106S | no binding
168 | AGGGNSGV | no binding

Row | Variant | antigen binding call
169 | VKGRGSWS | binds
170 | VKGKSSWS | no binding
171 | YKGRGSWS | binds
172 | SKGRSSWS | no binding
173 | VKGRASWS | no binding
174 | VKGTDAWY | no binding
175 | YEGGGDVY | no binding
176 | YKGEDDVY | no binding
177 | YKGGSDVY | binds
178 | YKGGSAWY | binds
179 | VKGGAAVY | no binding
180 | YKGGSAGY | binds
181 | YKGTDAWY | no binding
182 | DEKEGDAA | no binding
183 | YRGGAAWY | binds
184 | YEGGADVD | no binding
185 | YRGGAAWD | binds
186 | YAGGAYLY | no binding
187 | YRRRGFGD | no binding
188 | YRARGDLD | binds
189 | YTGTSDLD | no binding
190 | YRRRGSVD | binds
191 | YRRRGFVD | binds
192 | YRRRGSLD | binds

Row | Variant | antigen binding call
193 | DGARNSGV | no binding
194 | FAGRAAWA | no binding
195 | SETTDDVA | no binding
196 | AGGGNDVY | no binding
197 | YRRRGDVD | binds
198 | DARRGSGD | no binding
199 | YTERGDVD | no binding
200 | YRRRGAVD | binds
201 | YARRGSLD | binds
202 | YRRRGYVD | no binding
203 | YARADSLD | no binding
204 | YRRRSSVD | binds
205 | SEGTGDWV | no binding
206 | VEEEGDSA | no binding
207 | VETEGDVA | no binding
208 | YRRRGDLD | binds
209 | YRREGSLD | binds
210 | YRRRGSWD | binds
